Assay results: the supplement of paper PMC6555819

System: VDR:RXRa (NR concentration 270 nM, RXRa partner concentration 90 nM)
Test: PBM binding z-score (relative to random genomic background probes); higher = stronger binding; sequences stand for … in GC…GCGATTGACAGCGTAGAATGAAGG
Method: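 Protein-binding microarray (Agilent 4x180K custom design, double-stranded 60-nt probes: 5' GC cap, 34-nt variable region, 24-nt constant primer region; full probe sequence given). Purified or IVT nuclear receptor:RXRα heterodimers (3:1 NR:RXRα, mostly 270:90 nM) or homodimers were incubated for 1 h in PBS with 2% milk and no ligand, then detected with Alexa488 antibodies. Fluorescence from o1-orientation probes (~5 replicates averaged) was converted to z-scores against 500 random hg19 background probes. Variable regions are seed direct-repeat (DR0–DR5) sites, all their single-nucleotide variants and half-site ablations.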

Sequence | PBM binding z-score
GGAACGAGGACAAAGTTGATAGCATCTGTCGACG | -0.104
TGTCAAAGTTCCAAGGTAACGTAAGTATCCACAC | 0.281
CGTCCAAGGTCAATGCTAGGTCAGTGGAAGCATT | 4.77
CGTCCAAGATCAGAGAGGTCAGTGAATGCCGAGT | 3.82
ATTTGTAGGTTAAGGGTCATTCAGGTTGGTTCGC | 6.08
CAGCCTAGGTCAGGGCAAGTATAGGAGGAACGTT | 0.782
GCATACAGGTAATACAAGGTGAAAGTCCGATTGT | 0.492
ATCTCTAGGTAAACGTTCAGTGAATCCCGAGGAT | -0.107
CGTCACAGTTCAAGGTAACGTAACAGAAAGCAGC | 1.61
ATATGTAGGTTACATCCGGGTCATGCAGGCTATG | 3.8
CGTCCAAGGTCAACGTCAGTGAAAGAGACTCGAA | 4.05
TCAGACCGGTGAAGGTAACTCAGGTACGCAGTCG | 0.501
ATCTCTAGGTACAAGTTCAGTGAATCCCGAGGAT | 1.96
CCTTACGCGTCACTCCAGGTTATAGCATCGGAGT | 0.361
ACTATTAGTTGGCTTAGGGCAACCGATACGACGC | 0.158
GCATATAGGTAATACAAGGTGAAAGTCCGATTGT | 0.299
TCGAGTATGTTACCAATGGGGCATTCAGCTTTCT | -0.0704
AATACAGGGTCATCGTAGGCCAGAGTTCGCACAG | 5.79
TAGCCCAGGTCATTGGGCCAGTATAGTACGCATC | 3.03
CCGACTGGGGCAAGCTTACCATAACGCACAGCCA | -0.753

Sequence | PBM binding z-score
TCTTGTAGATCAAGCAGTTTAAGAAAGCCTGAGT | 0.549
TCTGCTAGGTCAGTTGGTCAACTAACGAGCTGCC | 0.33
TCATATAGGTCATACAGGTGAAAGTCGGCATCTA | 5.01
ATCTCTAGGTAACCAAGTACAGTGAATGCCGAAC | 1.19
TCTATTTGTTGATTAGGGCAACCGAAACAGCGGA | 0.823
ACGAGCAGGCCAAGTTTGGGTCACTCAAACAAAG | 0.614
ATCTCTAGGTAACCAATTTCAGTGAATGCCGAAC | 0.336
TCATATAGATAAACAGGTGAAAGTCCGTAAGTTA | 1.18
CTCGAAAGGTCGTGCTCAGGTGAATATACCAAAC | 3.77
CGTCCAAGGTCAGCAGGTCAATGAAAGCGACGTG | 4.68
CCGACAGGGGCAGAAAGGTTACCATACCATCCGG | 1.75
CCTACTGGGCCAGAGGTCATTGATTCCAATGCTC | 4.47
TCGAATAGGTTAGGGGCATTCAGAATGGCGTCGA | 0.8
CCGACTGGGGCAGAAAGGTGACCATACCATCCGG | -0.31
TAGACTAGGTCATTCAGGGGCCAGTATAGAAAGC | 2.48
TCTGCTAGGTCTACGATGGTCAGCTAATCTGCTA | -0.625
CAAACTAGGTCACAGAGGTCAAAGGCCGTGCGTA | 8.04
CAAACTAGGACACAGAGGTCAAAGTCCGTGCGTA | 5.69
TCGAGTAGGTTAGTCGGGGCGTTCAGCCAACATA | 1.48
CCTCGGAGGACAACAGAAGGTCAGAGCTGCCAGA | 1.35
